Seven compounds from PubChem BioAssay AID2283176 (EPA ToxCast) can be followed below.

Inconclusive results are not listed. The source made the active and inactive calls. How the source made its calls: active means hit-call score of the fitted dose curve at least 0.9, where 1 is the maximum; inconclusive means response in the unintended direction; inactive means score below 0.9.

The AC50 is the midpoint of the concentration-response curve, whichever way the signal moves.

Sequence of human MAP Kinase-Activated Protein Kinase 5 (MAPKAPK5), MAPKAPK5 (gene 8550) (Q8IW41 whole entry, looked up): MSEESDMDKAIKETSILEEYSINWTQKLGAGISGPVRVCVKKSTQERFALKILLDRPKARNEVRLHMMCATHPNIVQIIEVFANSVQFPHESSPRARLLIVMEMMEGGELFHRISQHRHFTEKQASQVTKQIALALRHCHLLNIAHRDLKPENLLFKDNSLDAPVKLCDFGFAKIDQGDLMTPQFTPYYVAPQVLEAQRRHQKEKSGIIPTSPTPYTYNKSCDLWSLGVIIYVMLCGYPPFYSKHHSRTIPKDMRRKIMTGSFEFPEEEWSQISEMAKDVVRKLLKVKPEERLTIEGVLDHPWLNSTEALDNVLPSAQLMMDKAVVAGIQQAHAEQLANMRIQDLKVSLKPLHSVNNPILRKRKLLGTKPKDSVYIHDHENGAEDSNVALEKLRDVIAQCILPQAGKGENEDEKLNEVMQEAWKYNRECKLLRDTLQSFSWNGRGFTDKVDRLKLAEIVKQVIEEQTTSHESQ

In this test the target is human MAP Kinase-Activated Protein Kinase 5 (MAPKAPK5), MAPKAPK5 (gene 8550) (UniProt Q8IW41). Description: NVS_ENZ_hMAPKAPK5: NovaScreen (NVS) Enzymatic Assay for human MAP Kinase-Activated Protein Kinase 5 (MAPKAPK5). Here is the method:
NVS_ENZ_hMAPKAPK5 is a biochemical, single-readout assay that uses extracted gene-proteins in a cell-free assay. Measurements were taken 1 hour after chemical dosing in a 384-well plate.NVS_ENZ_hMAPKAPK5 is one of one assay component(s) measured or calculated from the NVS_ENZ_hMAPKAPK5 assay. It is designed to make measurements of enzyme activity, a form of enzyme reporter, as detected with fluorescence intensity signals by Fluorescence and electrophoretic mobility shift technology.Data from the assay component NVS_ENZ_hMAPKAPK5 was analyzed into 1 assay endpoint. This assay endpoint, NVS_ENZ_hMAPKAPK5, was analyzed in the positive analysis fitting direction relative to DMSO as the negative control and baseline of activity. Using a type of enzyme reporter, loss-of-signal activity can be used to understand changes in the enzymatic activity as they relate to the gene MAPKAPK5. Furthermore, this assay endpoint can be referred to as a primary readout, because this assay […]. To generalize the intended target to other relatable targets, this assay endpoint is annotated to the kinase intended target family, where the subfamily is serine/threonine kinase.
Binding assays used specific radioligands (tritiated, iodinated) with non-radioactive competitive displacement ligands in agonist or antagonist protocols (as indicated) and various reference compounds and inhibitors to titrate specific binding to receptors and transporters. Most enzyme assays (CYPs, kinases, phosphatases, proteases, HDACs) used recombinant protein and specific substrates (fluorescence mostly, some colorimetric and radioactive) and inhibitors, followed by a biochemical separation of substrate and product. All assays for the biochemical HTS were initially run in duplicate at a single concentration (10 uM for CYP450 assays and 25 uM for all others). Assay-chemical combinations meeting a pre-defined threshold (e.g., 30% inhibition and other criteria defined below) were then run in singleton concentration-response format with maximum concentration of 20 uM for CYPs and 50 uM for all others. Each assay was run with positive and negative controls, and concurrent controls on every plate. The follow-up (secondary) screen tested active chemical-pairs in concentration series, as well as a few additional assays not tested in the primary screen, some selected negative inactives, and several cases re-run in the concentration series for confirmatory purposes.
With `S=C(S)NCCNC(=S)S.[Mn+2].[S-]C([S-])=NCCN=C([S-])[S-].[Zn+2]`, the concentration at half-maximal activity (AC50) was 2.41 µM (active).

For `O=C(O)C1(C(=O)Nc2ccc(Cl)cc2Cl)CC1`, the AC50 is 19.1 µM (active).

On to `O=C(Nc1ccc([N+](=O)[O-])cc1Cl)c1cc(Cl)ccc1O`, for which the compound was classed as inactive.

`CCOC(=O)[C@H](C)Oc1ccc(Oc2nc3ccc(Cl)cc3o2)cc1`: the compound was classed as inactive.

Take `N#CSCSc1nc2ccccc2s1`: the AC50 is 14.7 µM (active).

For the compound `S=C([S-])NCCNC(=S)[S-].[Mn+2]`, the AC50 was 0.789 µM (active).

As to `CCN(CC)C(=O)c1cccc(C)c1`, the call was inactive.
